“And” between values parts separate entries of the source, which are not always exact repeats. Equal values may be shown once. A number with no mark means an inactive call. Inconclusive results are not listed. The source made the active and inactive calls. Unless noted, calls follow the shape of the dose curve; as a rule, active = well fitted curve in the direction sought with a large enough effect; inconclusive = small, poorly fitted or top-dose-only effect, or another doubt; inactive = no such curve, though single readings can be large; an effect the other way counts as inactive or inconclusive.
Tests used:
[1] = system: Tov-21-G; test: Primary qHTS to identify gynecologic anti-cancer compounds using libraries of approved drugs and bioactive compounds (AID 1345084); settings: Gynecologic cancer cell panel viability, ATPlite luminescence, 48 h; series mostly up to 57.5 µM; also: % is scaled to controls: 0 for no effect and ±100 for the full control effect; nearly all actives have a fitted effect of over 55% in size
How it was run: (§1)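 Five-point cytotoxicity, 48 h drug exposure at 37 C, 5% CO2, on cells seeded 16 h beforehand. ATP content read by ATPlite luminescence.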

[2] = system: Tov112D; test: as above; settings: Gynecologic cancer cell panel viability, ATPlite luminescence, 48 h; series mostly up to 57.5 µM
How it was run: as §1

[3] = Drug repurposing screens with cells derived from glioblastoma tumor samples (AID 1345199); settings: GBM patient neurospheres viability, ATP luminescence, 48 h; also: nearly all actives have a fitted effect of over 40% in size; also: potency is read from the fitted curve at half-maximal effect; as to activity, negative = cell killing: % is scaled to controls: 0 for no effect and ±100 for the full control effect
How it was run: (§2)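 Four patient lines of CD133+ GBM neurospheres were screened at several concentrations; hits were retested in those lines plus three slower-growing GBM lines, using 48-hour treatment and ATP-based viability.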

[4] = system: astro; test: as above; settings: viability, ATP luminescence, 48 h; series mostly up to 45.9 µM
How it was run: as §2

[5] = biological target: Nuclear receptor subfamily 1 group I member 2 (Rattus norvegicus) (UniProt Q9R1A7); test: qHTS assay for small molecule activators of the rat pregnane X receptor (rPXR) signaling pathway (AID 651751; call rule not given here; also: 0% is about no effect); settings: rPXR reporter cells, luciferase (One-Glo), 24 h
[6] = qHTS assay for small molecule activators of the human pregnane X receptor (PXR) signaling pathway (AID 720659; call rule not given here; also: 0% is about no effect)
[7] = at 20 µM (top of the series), tumour line C
[8] = at 21.2 µM (top of the series), tumour line B
[9] = at 21.2 µM (top of the series), tumour line D
[10] = at 21.3 µM (top of the series), tumour line A
[11] = at 45.9 µM (top of the series), tumour line B
[12] = at 45.9 µM (top of the series), tumour line D
[13] = at 46 µM (top of the series), tumour line A
[14] = at 46.1 µM (top of the series), tumour line C

Chain of Nuclear receptor subfamily 1 group I member 2 (Rattus norvegicus) (Q9R1A7 whole entry, looked up): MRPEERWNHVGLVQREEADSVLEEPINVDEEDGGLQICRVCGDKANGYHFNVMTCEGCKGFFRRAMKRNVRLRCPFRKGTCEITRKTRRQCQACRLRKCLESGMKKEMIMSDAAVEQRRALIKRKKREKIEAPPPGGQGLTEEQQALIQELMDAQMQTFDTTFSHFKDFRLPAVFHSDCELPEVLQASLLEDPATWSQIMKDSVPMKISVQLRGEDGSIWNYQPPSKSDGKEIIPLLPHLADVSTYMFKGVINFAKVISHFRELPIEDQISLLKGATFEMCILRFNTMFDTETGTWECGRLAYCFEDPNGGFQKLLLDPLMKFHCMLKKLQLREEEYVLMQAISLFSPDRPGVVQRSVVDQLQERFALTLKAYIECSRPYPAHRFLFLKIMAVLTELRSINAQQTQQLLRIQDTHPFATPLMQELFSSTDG

SMILES | outcome [1] | outcome [2] | activity, negative = cell killing [3, 7] [%] | activity, negative = cell killing [3, 8] [%] | activity, negative = cell killing [3, 9] [%] | activity, negative = cell killing [3, 10] [%] | outcome [4] | activity, negative = cell killing [3, 11] [%] | activity, negative = cell killing [3, 12] [%] | activity, negative = cell killing [3, 13] [%] | activity, negative = cell killing [3, 14] [%] | max response [5] | outcome [6] | Potency ([3]; tumour line A)
COc1ccccc1OCC(O)CO (stereo unspecified) | inactive | inactive | 14.1 | -4.78 | -22.3 | -18.5 | inactive | – | – | – | – | – | – | –
O=C(O)/C=C/c1ccc(Cn2ccnc2)cc1 | inactive | inactive | 0.197 | -8.95 | -11.8 | -28.4 | inactive | – | – | – | – | – | – | –
CC1(C)[C@@H](OC(=O)CCC(=O)O)CC[C@]2(C)[C@H]3C(=O)C=C4[C@@H]5C[C@@](C)(C(=O)O)CC[C@]5(C)CC[C@@]4(C)[C@]3(C)CC[C@@H]12 | inactive | inactive | -5.99 | -8.6 | -19.2 | -22.2 | inactive | – | – | – | – | – | – | –
CC(=O)[C@@]1(O)CC[C@H]2[C@@H]3C[C@H](C)C4=CC(=O)C=C[C@]4(C)[C@@]3(F)[C@@H](O)C[C@@]21C | inactive | inactive | -10.6 | 4.4 | -1.22 | 13.1 | inactive | – | – | – | – | – | – | –
Cc1c(NC(=O)c2cccnc2)c(=O)n(-c2ccccc2)n1C | inactive | inactive | -4.61 | 2.25 | 12.3 | -13.1 | inactive | – | – | – | – | – | – | –
CC(=O)N1C[C@H](O)C[C@H]1C(=O)O | inactive | inactive | – | – | – | – | inactive | -12.7 | 12.1 | -19.6 | -5.75 | – | – | –
CCOC(=O)[C@H](CCc1ccccc1)N[C@@H](C)C(=O)N1CCC[C@H]1C(=O)O | inactive | inactive | – | – | – | – | inactive | -10.1 | -16.5 | -13.8 | -21.6 | – | – | –
CC1(C)S[C@@H]2[C@H](N=CN3CCCCCC3)C(=O)N2[C@H]1C(=O)O | inactive | inactive | – | – | – | – | inactive | 0.648 | 9.1 | -11.3 | -4.3 | – | – | –
CC(=O)Nc1ccc(C(=O)O)cc1 | inactive | inactive | – | – | – | – | inactive | -15.7 | 14.1 | -33.2 | -22.1 | 0.613% | inactive | –
Cc1c(Cn2ccnc2)c2ccccc2n1CCC(=O)O | inactive | inactive | – | – | – | – | inactive | 1.3 | -4.06 | -28 | -6.27 | – | – | –
COc1ccccc1OC(=O)Oc1ccccc1OC | inactive | inactive | – | – | – | – | inactive | -6.75 | -3.45 | -34.8 | -5.39 | – | – | –
CN[C@@H]1[C@H](O)[C@H](NC)[C@H]2O[C@@]3(O)C(=O)C[C@@H](C)O[C@H]3O[C@@H]2[C@H]1O | inactive | inactive | -1.47 | -21.3 | 0.484 | -6.42 | inactive | – | – | – | – | – | – | –
C[C@]1(Cn2ccnn2)[C@H](C(=O)O)N2C(=O)C[C@H]2S1(=O)=O | inactive | inactive | – | – | – | – | inactive | -6.98 | -15.1 | -24.4 | -1.25 | – | – | –
C1CCN2C[C@@H]3C[C@@H](CN4CCCC[C@@H]34)[C@H]2C1 | inactive | inactive | 4.02 | -1.82 | -18 | -22 | inactive | – | – | – | – | – | – | –
Cc1ccsc1/C=C/C1=NCCCN1C | inactive | inactive | -9.86 | -2.99 | -7.19 | -22.2 | inactive | – | – | – | – | – | – | –
CCN(CC)CC1CCCCN1CC(=O)N1c2ccccc2C(=O)Nc2cccnc21 (stereo unspecified) | inactive | inactive | – | – | – | – | inactive | -15.7 | -5.02 | – | -18.7 | – | – | 20 µM (active)
CCN(CC)C(=O)c1cccc(C)c1 | inactive | inactive | – | – | – | – | inactive | -13.5 | -4.13 | -18.8 | -13.4 | 1.44% and 0.626% | inactive | –
C/C=C/C(=O)N(CC)c1ccccc1C | inactive | inactive | -3.94 | 0.996 | -17.6 | -13.7 | inactive | – | – | – | – | – | – | –
CC1CC(OC(=O)c2ccccc2O)CC(C)(C)C1 (stereo unspecified) | inactive | inactive | – | – | – | – | inactive | -18.3 | -10.1 | -28.9 | 1.33 | 5.1% | – | –

SMILES | outcome [1] | outcome [2] | activity, negative = cell killing [3, 7] [%] | activity, negative = cell killing [3, 8] [%] | activity, negative = cell killing [3, 9] [%] | activity, negative = cell killing [3, 10] [%] | outcome [4] | activity, negative = cell killing [3, 11] [%] | activity, negative = cell killing [3, 12] [%] | activity, negative = cell killing [3, 13] [%] | activity, negative = cell killing [3, 14] [%] | max response [5] | outcome [6] | Potency ([3]; tumour line A)
COc1cc(C(=O)NCCCCCC(=O)O)cc(OC)c1OC | inactive | inactive | – | – | – | – | inactive | -7.31 | -8.75 | -18.3 | -40.8 | – | – | –
OC[C@@H](O)[C@@H](O)[C@H](O)[C@H](O)CO | inactive | inactive | – | – | – | – | inactive | -7.17 | -4.25 | -11.8 | -0.87 | -1.36% | inactive | –
Nc1ccncc1N | inactive | inactive | – | – | – | – | inactive | -7.35 | -6.96 | -18.3 | -14.3 | – | – | –
CC(=O)N[C@@H](CC(C)C)C(=O)O | inactive | inactive | – | – | – | – | inactive | -11.1 | -9.62 | -21.1 | -11.2 | – | – | –
CC(=O)NS(=O)(=O)c1ccc(N)cc1 | inactive | inactive | – | – | – | – | inactive | -8.29 | -18.7 | -22.6 | -4.02 | -2.2% | inactive | –
CC(C)=CCC/C(C)=C/CO | inactive | inactive | – | – | – | – | inactive | -6.27 | 1.11 | -25.2 | 8.23 | 1.1% | – | –
O=C(Cn1ccnc1[N+](=O)[O-])NCc1ccccc1 | inactive | inactive | – | – | – | – | inactive | 4.79 | 3.98 | -20.7 | -17.9 | – | – | –
Cc1c(I)c(=O)n(-c2ccccc2)n1C | inactive | inactive | – | – | – | – | inactive | -4.2 | -14 | -24.2 | 3.68 | – | – | –
CC(=O)Nc1ccccc1 | inactive | inactive | – | – | – | – | inactive | -6.03 | -14.5 | -21.5 | 6.02 | 2.33% | inactive | –
CC(=O)N[C@H]1[C@H]([C@H](O)[C@H](O)CO)OC(C(=O)O)=C[C@@H]1N=C(N)N | inactive | inactive | – | – | – | – | inactive | -18.7 | -2.37 | -22.1 | -20.3 | – | – | –
O=C(NCC(O)CO)c1c(I)c(C(=O)NCC(O)CO)c(I)c(N(CCO)C(=O)CO)c1I (stereo unspecified) | inactive | inactive | -7.07 | -9.85 | 1 | -9.08 | inactive | – | – | – | – | – | – | –
CN/C(=C\[N+](=O)[O-])NCCSCc1csc(CN(C)C)n1 | inactive | inactive | -1.68 | 0.685 | -13.3 | -19.6 | inactive | – | – | – | – | – | – | –
O=C(c1ccccc1)C(O)c1ccccc1 (stereo unspecified) | inactive | inactive | – | – | – | – | inactive | 4.63 | -16.7 | -19 | -3.13 | 4.81% and 0.908% | inactive | –
CC[C@H](C)[C@H](N)C(=O)O | inactive | inactive | – | – | – | – | inactive | -7 | 0.894 | – | 2.32 | – | – | –
CC(C)(C)NCC(O)COc1cccc2c1CCC(=O)N2 (stereo unspecified) | inactive | inactive | -4.91 | -10.6 | 12.4 | – | inactive | – | – | – | – | – | – | –
CCN[C@H]1CN(CCCOC)S(=O)(=O)c2sc(S(N)(=O)=O)cc21 | inactive | inactive | -0.607 | -9.2 | 8.52 | – | inactive | – | – | – | – | – | – | –
c1ccc2[nH]ccc2c1 | inactive | inactive | – | – | – | – | inactive | -8.88 | – | -21.8 | 0.178 | – | – | –
NS(=O)(=O)c1ccc(NC(=O)CCC(=O)O)cc1 | inactive | inactive | – | – | – | – | inactive | -12.7 | 0.766 | – | -4.81 | – | – | –
C=CCNC(N)=S | inactive | inactive | – | – | – | – | – | -3.35 | -8.91 | -13.7 | -3.97 | -5.15% | inactive | –
